ssDAF12 agonist: S. stercoralis DAF-12 activation, primary screen; HEK293 ssDAF-12/GRIP1 lit1-tk-luc reporter, luminescence; % of 3 µM dafachronic acid response; activation, % at 6.8 µM; 370,000 tested, 1% active; AID 652126;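 active = activation above the mean over all tested compounds plus 3 SD, cut at about 0.9% in these data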;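 note: 0% = DMSO-only wells and 100% = 3 µM delta7-dafachronic acid wells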
hcDAF-12 act: H. contortus DAF-12 activation, primary screen | HEK293 hcDAF-12 lit1-tk-luc reporter, luminescence; 0% DMSO, 100% Δ7-dafachronic acid | activation, % at 6.8 µM | 370,000 tested, 1.4% active | AID 652067;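 active = activation above the mean of all tested compounds plus 3 SD, cut at about 5.5% in these data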;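 note: 100% = response to 3 µM Δ7-dafachronic acid high control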
hgDAF12 agonist: agonists of H. glycines DAF-12 nuclear receptor. HEK293 GAL4-hgDAF12 UAS-luciferase reporter, agonist luminescence; normalized to butyrate control. activation, % at 6.8 µM. 370,000 tested, 1.8% active. AID 687014;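 active = activation above a cutoff set at the mean of all screened compounds plus 3 SD, cut at about 10% in these data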;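 note: 0% = DMSO wells and 100% = sodium butyrate wells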
DAX1 inh-1: inhibitors of human orphan nuclear receptor DAX1 (NR0B1); P51843; HEK293 Gal4-DAX1 luciferase reporter, luminescence; inhibition, % at 6.75 µM; 340,000 tested, 0.99% active;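 active = inhibition above the mean over all tested compounds plus 3 SD, cut at about 4.2% in these data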;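 note: 0% = DAX1-transfected cells with DMSO and 100% = empty-vector control cells with DMSO; inhibition shows as a rise in luminescence from relieved DAX1 repression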
Target sequence (P51843 207-470 limits assumed): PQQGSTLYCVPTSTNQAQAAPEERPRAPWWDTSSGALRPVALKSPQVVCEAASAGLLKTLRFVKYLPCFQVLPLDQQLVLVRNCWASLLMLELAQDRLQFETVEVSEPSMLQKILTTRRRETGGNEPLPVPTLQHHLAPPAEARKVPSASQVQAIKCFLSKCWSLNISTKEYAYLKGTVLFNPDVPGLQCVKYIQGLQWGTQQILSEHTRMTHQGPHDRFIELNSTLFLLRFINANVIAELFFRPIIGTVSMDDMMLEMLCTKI
DAX1 inh-2: blocks DAX1 repression of SF-1 activated StAR promoter; HEK293T StAR-luciferase reporter, SF-1/DAX-1 repression relief; inhibition, % at 6.8 µM; 370,000 tested, 1.1% active; AID 652010;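 active = inhibition above the mean over all tested compounds plus 3 SD, cut at about 3.6% in these data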;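 note: 0% = DAX-1 cells with DMSO and 100% = cells lacking DAX-1 with DMSO; higher inhibition means more luminescence from relief of DAX-1 repression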
DAX1 inh confirm: NR0B1 (human) inhibition, confirmation; shares compounds with DAX1 inh-2; HEK293T StAR-promoter luciferase reporter, SF-1/DAX-1 repression; inhibition, % at 6.8 µM; 2,400 tested, 87% active;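 active = inhibition above the average of every tested compound plus 3 SD, cut at about 3.8% in these data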;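 note: 0% = DAX-1 cells with DMSO and 100% = no DAX-1 control cells with DMSO; active compounds raise luminescence by relieving repression of the StAR reporter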
SF1 AF2mut Luc: counter-screen for DAX1 inhibitors: nonselective inhibitors with SF-1 AF2 mutant; inhibition, % at 6.8 µM; 2,400 tested, 78% active; shares compounds with DAX1 inh-2; HEK293 StAR-luciferase, luminescence;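 active = inhibition above the mean of all tested compounds plus 3 SD, cut at about 3% in these data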;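 note: 0% = DAX-1 transfected cells with DMSO and 100% = cells without DAX-1 with DMSO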
* hit, by the source's call; . = no result shown. In the library only some 4.1% were active in any assay of this set; here they are far more common.

SMILES | ssDAF12 agonist | hcDAF-12 act | hgDAF12 agonist | DAX1 inh-1 | DAX1 inh-2 | DAX1 inh confirm | SF1 AF2mut Luc
COC(CNC(=O)c1coc2nc3ccccc3nc12)OC | -1 | 0 | 0 | 2 | 1 | . | .
O=C(Nc1nnc(-c2ccco2)s1)c1ccccc1 | 0 | 6.5* | 11* | -1 | 6.6* | 16* | 6.2*
CCOC(=O)[C@]12CCCCC/C=C\1N(CCc1ccc(Cl)cc1)C(=O)[C@H]2CC(=O)NCCCCc1ccccc1 | -1 | -2 | 0 | . | -2 | . | .
CSc1ccccc1OCc1cc(C(=O)N(C)Cc2ccc3nsnc3c2)no1 | 0 | 5 | 11* | 3 | 5.3* | 6.5* | 3.1*
Cc1ccc(OCC(=O)Nc2ccc3c(c2)OCO3)c(C)c1 | -1 | 4 | 13* | 1 | 6.5* | 7.2* | 5.7*
CC1(C2CC2)NC(=O)N(CC(=O)N2CCN(c3ccccc3)CC2)C1=O (stereo not drawn) | -1 | 0 | 1 | 0 | 6.7* | 0 | 0
O=C(COc1ccc(Cl)cc1Cl)NC(=O)NC1CCCC1 | 0 | 3 | 12* | 0 | 5.0* | 4.1* | 1
O=C(Nc1cccc(NC(=O)c2ccc(Br)o2)n1)c1ccc(Br)o1 | -1 | 1 | 0 | 0 | 1 | . | .
COC(=O)[C@]12C[C@H](CC(=O)N3CCSCC3)C(=O)N(CCc3ccc(OC)c(OC)c3)C1=C[C@H](C(C)C)O[C@@H]2C1CC1 | -1 | 1 | 1 | . | 1 | . | .
COc1ccc(C2OC(=O)C(C)(C)C(=O)C2(C)C)cc1OC (stereo not drawn) | -1 | -1 | -1 | 1 | 0 | . | .
CCCCC[C@H](C)N1C[C@H](COCc2ccccc2)Oc2cc(N3CCC[C@@H]3COC)ccc2S1(=O)=O | -1 | 1 | 1 | . | 5.4* | 0 | -1
O=C(COc1ccc(Cl)cc1Br)NC(=O)NC1CCCC1 | -1 | 1 | 13* | 3 | 8.0* | 7.9* | 5.3*
COc1ccc(CNc2ccc3c(c2)ncn3-c2ccccc2OC)cc1 | -1 | -2 | 1 | 0 | 0 | . | .
CC(=O)c1c(C)[nH]c(C(=O)OCC(=O)Nc2ccc(C)cc2[N+](=O)[O-])c1C | -2 | -4 | -6 | 0 | -2 | . | .
O=C(Nc1ccc(Cl)cn1)c1cccc(OCc2ccccc2)c1 | -1 | -2 | 3 | 0 | 1 | . | .
COC(=O)[C@]1(C)CN(C(=O)OC(C)(C)C)C2=C1C(=O)C[C@@](C)(C(=O)OC(C)(C)C)C2 | -1 | -1 | 1 | . | -2 | . | .
CN1CCN(c2ccc(NC(=O)c3ccc(Br)o3)cc2)CC1 | 0 | 4 | 12* | 1 | 6.2* | 8.3* | 6.1*
CC(C)N1CCN(Cc2ccc(-c3ccccc3)cc2)CC1CCO (stereo not drawn) | -2 | -1 | -2 | 1 | 0 | . | .
Cc1cc(C)nc(SCC(CSc2nc(C)cc(C)n2)C(=O)O)n1 | 0 | 0 | 1 | -1 | 0 | . | .
CCCC[C@H]1C2CC(OC(=O)Nc3ccc(F)cc3)C(C2)[C@H]2CCCCN21 (stereo partly drawn) | 0 | -1 | 0 | . | -1 | . | .
CCOC(=O)c1ccc(NC(=O)N2CCc3ccccc32)cc1 | 1 | 5 | 18* | 2 | 4.8* | 11* | 7.9*
CC(C)(C)C(=O)CSc1nnc(SCc2cccc3ccccc23)s1 | -1 | 0 | 0 | . | -1 | . | .
O=C(c1cc(COc2ccc(F)cc2Cl)on1)N1CC2C[C@@H]3CC1C[C@H](C2)C3 | 0 | 3 | 13* | 1 | 5.7* | 5.8* | 2
CSc1ccccc1OCc1cc(C(=O)N2CCCC(C)C2)no1 (stereo not drawn) | 0 | 4 | 12* | 2 | 6.5* | 8.3* | 4.0*
Nc1nc2c(ncn2[C@@H]2O[C@H](C(=O)NCC3CCCCC3)[C@@H](O)[C@H]2O)c(=O)[nH]1 | 0 | -1 | 1 | . | -1 | . | .
SMILES | ssDAF12 agonist | hcDAF-12 act | hgDAF12 agonist | DAX1 inh-1 | DAX1 inh-2 | DAX1 inh confirm | SF1 AF2mut Luc
CCCN(CCC)c1ncnc2c1cnn2-c1ccc(OC)cc1 | 0 | 5 | 10 | 1 | 5.3* | 14* | 3.1*
CC(c1ccccn1)N(C)C(=O)c1ccc2nc(Cc3ccccc3F)oc2c1 (stereo not drawn) | -1 | 3 | 8 | 2 | 4.8* | 5.3* | 4.4*
COc1ccccc1OCC(=O)Nc1ccc(S(=O)(=O)Nc2nccs2)cc1 | -1 | -1 | -3 | -2 | 0 | . | .
CCCN1CCN(CCCNC(=O)c2ccc3nc(N4CCC(C)CC4)sc3c2)CC1 | 0 | 5 | 10 | -2 | 6.0* | 9.2* | 4.8*
CN1CCCN(C(=O)CSc2ccccc2)CC1 | -1 | -1 | 0 | 0 | 0 | . | .
CN(C)CCN(C(=O)c1ccc2c(c1)CCCC2)c1nc2cc3c(cc2s1)OCCO3 | 0 | 6.1* | 5 | 2 | 6.0* | 4.4* | 2
COc1ccccc1N1CCN(S(=O)(=O)c2ccccc2)CC1 | -1 | 0 | 3 | 2 | 0 | . | .
Clc1nc2ccccc2cc1-c1nnn(-c2ccccc2Br)n1 | 0 | 3 | 1 | 1 | 0 | . | .
O=C(Nc1ccc(F)cc1)C1CC2CCC1C2 (stereo not drawn) | -1 | -2 | 2 | 0 | 0 | . | .
CCc1ccc(CNC(=O)Cc2ccc(NC(=O)C3=C(C)OCCS3)cc2)cc1 | 0 | 5 | 9 | 0 | 15* | 21* | -4
CCCCN(C(=O)c1ccc(N(C)S(=O)(=O)c2ccc(C)cc2)cc1)c1c(N)n(CCC)c(=O)[nH]c1=O | -1 | 0 | 0 | 1 | 1 | . | .
COc1ccc(C(CC(=O)Nc2nccs2)C(C)C)cc1 (stereo not drawn) | -1 | -2 | -2 | 1 | 0 | . | .
CC(C)c1cc(C(C)C)c(S(=O)(=O)N2CCC(C(=O)NCC3COCCO3)CC2)c(C(C)C)c1 (stereo not drawn) | -1 | -4 | -1 | . | 0 | . | .
COc1ccc(N=[N+]([O-])c2ccc(OC)cc2)cc1 | 1 | 5 | 9 | 1 | 7.9* | 16* | 6.8*
COc1cc(-c2cnc3c(NC=O)cc(-c4ccc(C)cc4)cn23)cc(OC)c1OC | 0 | -2 | -3 | . | 11* | 21* | -7
O=C(Nc1ccc2[nH]ncc2c1)c1cccc(F)c1 | 0 | 0 | 8 | 2 | 1 | . | .
Cc1cc(C)c2nc(N3CCN(C(=O)c4ccco4)CC3)sc2c1 | -1 | -1 | 5 | 2 | 5.0* | 4.4* | 2
Cc1ccc(NC(=O)c2cncc(Br)c2)nc1 | -1 | 2 | 8 | 2 | 4.5* | 5.8* | 6.3*
COc1cccc(/C=C2\CC3(OC(=O)c4ccc(F)cc4)CCCN2C3)c1 (stereo not drawn) | -1 | 1 | -1 | . | 1 | . | .
CCCCn1c(N)c(N(CC(C)C)C(=O)c2cccc(S(=O)(=O)N(C)c3ccccc3)c2)c(=O)[nH]c1=O | -1 | 0 | -3 | 0 | 1 | . | .
O=C(Nc1ccc(N2CCOCC2)c(F)c1)c1cccs1 | 0 | 4 | 10 | 2 | 10* | 11* | 7.4*

Screening results from PubChem.
